Results on 106 molecules are retold here after PubChem BioAssay AID623911 (Vanderbilt High Throughput Screening Facility, 2012).

Each structure is given as a SMILES string. Among all 2,100 compounds or so, about 770 (37%) were called active.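 Rule for the calls: active = by-eye trace score of 1 for enhancers or -1 for inhibitors, so actives lie on both sides (some results past the limit were not filed as active); inactive = score 0, or 3 fluorescent, or 4 baseline rise.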 The list shows a part of the results.

The target of this test is G protein-activated inward rectifier potassium channel 2 (Homo sapiens) + G protein-activated inward rectifier potassium channel 1 (Homo sapiens) (UniProt P48051+P48549). The experiment in a line: GIRK1/2 thallium flux modulators, retest, confirmation, cell-based, HEK293 rmGlu8/hGIRK1/2, FluoZin-2 (AID 623911). Particulars: HEK293 rmGlu8/hGIRK1/2, thallium flux FluoZin-2; actives lie on both sides; glutamate co-added at its EC20 level.
Sequence of G protein-activated inward rectifier potassium channel 2 (Homo sapiens) + G protein-activated inward rectifier potassium channel 1 (Homo sapiens) (P48051 whole entry, looked up): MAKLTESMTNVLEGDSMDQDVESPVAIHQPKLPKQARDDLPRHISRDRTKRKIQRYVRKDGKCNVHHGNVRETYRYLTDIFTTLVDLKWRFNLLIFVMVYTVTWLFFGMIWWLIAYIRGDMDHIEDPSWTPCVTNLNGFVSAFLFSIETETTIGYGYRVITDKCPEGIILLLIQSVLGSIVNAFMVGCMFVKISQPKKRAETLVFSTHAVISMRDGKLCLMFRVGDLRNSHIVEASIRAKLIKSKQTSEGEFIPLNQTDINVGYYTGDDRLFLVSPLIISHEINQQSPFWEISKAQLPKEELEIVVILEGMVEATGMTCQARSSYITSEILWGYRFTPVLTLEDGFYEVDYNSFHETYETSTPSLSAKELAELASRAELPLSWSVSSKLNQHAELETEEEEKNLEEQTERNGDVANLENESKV
Sequence of G protein-activated inward rectifier potassium channel 2 (Homo sapiens) + G protein-activated inward rectifier potassium channel 1 (Homo sapiens) (P48549 whole entry, looked up): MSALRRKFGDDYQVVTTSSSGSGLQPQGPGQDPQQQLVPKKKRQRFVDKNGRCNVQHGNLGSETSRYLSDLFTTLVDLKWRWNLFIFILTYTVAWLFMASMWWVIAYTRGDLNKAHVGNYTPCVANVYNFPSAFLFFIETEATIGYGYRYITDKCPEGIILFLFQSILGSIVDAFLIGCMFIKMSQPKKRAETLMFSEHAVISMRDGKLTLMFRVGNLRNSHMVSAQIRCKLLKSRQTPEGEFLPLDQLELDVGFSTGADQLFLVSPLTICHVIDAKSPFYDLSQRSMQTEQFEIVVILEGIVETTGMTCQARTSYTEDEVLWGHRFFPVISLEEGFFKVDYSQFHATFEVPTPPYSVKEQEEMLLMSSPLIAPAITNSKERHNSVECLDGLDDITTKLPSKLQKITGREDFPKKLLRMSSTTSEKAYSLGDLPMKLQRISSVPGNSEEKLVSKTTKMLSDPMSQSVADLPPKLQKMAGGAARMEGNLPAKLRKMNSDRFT
In the case of `COc1ccc(Nc2nc(N)nc(CSc3nnc(C)s3)n2)cc1`, the manual score was 0 (inactive).
Take `COc1cc(C(=S)N2CCCC2)cc(OC)c1OS(=O)(=O)c1ccc(NC(C)=O)cc1`: the manual score is 0 (inactive).
The figure for `O=C(NC(=S)NCCc1ccccc1)c1ccco1` is 1 (active); for `CCCCn1c(-c2csc3c2CCC(C)C3)n[nH]c1=S` (stereo unspecified) it is 0 (inactive); for `CCn1c(SCC(N)=O)nc2sc3c(c2c1=O)CCCC3` it is 1 (active).
As to `Cc1cc2nc(CCN(C(=S)NCC(C)C)C3CCCC3)[nH]c2cc1C`, the manual score was 0 (inactive).
Consider `O=C(NC(=S)N1CCc2ccccc21)c1ccccc1`, for which the manual score was 1 (active).
In the case of `COc1ccc(OC)c(C2C(C(=O)c3cc4ccccc4o3)=C(O)C(=O)N2c2cc(C)on2)c1` (stereo unspecified), the manual score is 0 (inactive).
As for `O=C(CSCc1ccccc1)N=Nc1c(O)[nH]c2ccccc12`, the manual score was 0 (inactive).
As for `Clc1ccc(Cl)c(OCc2cc(-c3ccccc3Cl)on2)c1`, the manual score was 0 (inactive).
On to `COc1cc(CNCCc2c[nH]c3ccccc23)ccc1OCc1ccc(F)cc1`, for which the manual score is -1 (active).
For `Cc1cc(C(=O)CSc2n[nH]c(N)n2)c(C)n1-c1cc(F)ccc1F` the value was 0 (inactive); for `S=c1[nH]nc(-c2cc3c(s2)-c2ccccc2CC3)o1`, 1 (active).
`COc1ccc(CCNC(=O)CSc2nnc(-c3ccc(F)cc3)c3ccccc23)cc1OC`: the manual score was -1 (active).
For `O=C(Nc1nnc(-c2cccs2)o1)c1cccc(F)c1`, the manual score was 1 (active).
With `COc1ccc(C2C(C(N)=O)=C(C)Nc3nc(-c4cccc(Cl)c4)nn32)cc1OC` (stereo unspecified), the manual score is 0 (inactive).
With `CCNc1ccc2noc3c2c1C(=O)c1ccccc1-3`, the manual score was 0 (inactive).
For `Cc1cccc(NC(=O)NC(C)CCc2ccccc2)c1` (stereo unspecified), the manual score is 1 (active).
As for `Fc1ccc(CSc2nc3ccccc3[nH]2)c2ccccc12`, the manual score was 1 (active).
Consider `O=C(N/N=C/c1ccc(Sc2ccccn2)o1)c1cc2ccccc2cc1O`, for which the manual score was 1 (active).
The figure for `Cc1cccc(NC(=O)COc2ccc(Br)cc2/C=N/O)c1` is 0 (inactive).
With `CCCOc1nc2c(c(=O)n(C)c(=O)n2C)n1Cc1cccc2ccccc12`, the manual score was -0.5 (inactive).
Turning to `Cn1c(N2CCCC2)nc2c1c(=O)n(Cc1ccc(Cl)cc1)c(=O)n2C`, the manual score is -0.5 (inactive).
For `CN(C)S(=O)(=O)c1cccc(NC(=S)Nc2cc(Cl)cc(Cl)c2)c1`, the manual score was 1 (active).
For `S=c1nc[nH]c2c1sc1nc(-c3ccccc3)c3c(c12)CCCC3`, the manual score is 1 (active).
Take `O=c1[nH]c(CS(=O)(=O)c2ccccc2)nc2ccccc12`: the manual score is 0 (inactive).
`CCn1c(NC(=S)Nc2ccccc2)nc2ccccc21`: the manual score is 0 (inactive).
The figure for `CC(C)(C)C(=O)Nc1nc2c(s1)COc1ccccc1-2` is -0.5 (inactive); for `CCOC(=O)c1c(NS(=O)(=O)c2cccc(OC)c2)sc2c1CCC2` it is 1 (active); for `CCCOC(=O)c1ccc(NC(=O)c2ccoc2C)cc1` it is 0.5 (inactive).
`CCn1c(=O)c(C(=O)NCCCO)c(O)c2ccccc21`: the manual score was 0 (inactive).
For `CCOc1ccc(N2C(=O)c3ccccc3C2O)cc1` (stereo unspecified) the value was 0 (inactive); for `Cc1cc(C)c(NC(=O)/C(=C/c2ccco2)c2ccccc2)c(C)c1`, 0 (inactive).
Consider `O=C(CN1CCN(Cc2ccccc2)CC1)Nc1cccc(C(F)(F)F)c1`, for which the manual score was 0 (inactive).
Turning to `CCOC(=O)C1=C(C)OC(N)=C(C#N)C1c1cncc(-c2ccc(F)cc2)c1` (stereo unspecified), the manual score was -0.5 (inactive).
Turning to `COc1ccc2c(-c3ccccc3)cc(SCC(=O)N(C)C3CCS(=O)(=O)C3)nc2c1` (stereo unspecified), the manual score is 0 (inactive).
On to `COCCNC(=O)CN1C(=O)CSc2ncccc21`, for which the manual score is 1 (active).
Regarding `CC1(C)CC(=O)C2=C(C1)N(c1ccccc1)C(N)=C(C#N)C2c1ccsc1` (stereo unspecified), the manual score was -1 (active).
Turning to `CCOC(=O)/C(=C/C=C1\Sc2ccccc2N1CC)C(C)=O`, the manual score is 3 (inactive).
Take `Cc1ccc(-c2cnc(NC(=O)CCC(=O)N3CCCCC3)n2C)cc1`: the manual score was 0 (inactive).
On to `O=C(CSc1cccc2cccc(Cl)c12)NCc1cccs1`, for which the manual score was 0 (inactive).
For `Cc1ccc2c(c1)N(CC(=O)N(Cc1ccccn1)Cc1ccco1)C(=O)C(C(C)C)O2` (stereo unspecified) the value was -0.5 (inactive); for `O=C(NC(=S)Nc1ccccc1N1CCCC1)c1ccccc1[N+](=O)[O-]`, 0 (inactive).
`O=C(Nn1c(C2CCCCC2)nc2ccccc2c1=O)c1ccc([N+](=O)[O-])cc1Cl`: the manual score was 0 (inactive).
For the molecule `CCSc1nnc(NC(=O)CC)s1`, the manual score is 0 (inactive).
`CC(=O)c1c(C)[nH]c(C(=O)COc2cc(C)cc(C)c2)c1C`: the manual score was 0 (inactive).
With `CN(Cc1ccccc1)C(=S)NC(=O)c1ccc(-c2ccccc2)cc1`, the manual score is 0 (inactive).
With `CCOC(=O)c1ccc(NC(=O)Nc2ccc(OC)c(OC)c2)cc1`, the manual score was 0.5 (inactive).
For `CCOC(=O)C1CCCN(c2nc(C)nc3c2oc2ccccc23)C1` (stereo unspecified) the value was -1 (active); for `CN(C)CCCNC(=O)c1ccc(-c2nc(-c3ccc(Cl)cc3)cs2)cc1`, 0 (inactive).
`Cc1ccc(N2CC(C(=O)N/N=C/c3sccc3C)CC2=O)cc1` (stereo unspecified): the manual score is 0.5 (inactive).
For `COC(=O)Nc1nc(C)c(C(=O)N(C)C)s1` the value was 0 (inactive); for `COc1ccc(OC)c(C(=O)c2coc3ccc(O)c(CN4CCOCC4)c23)c1`, -1 (active).
As to `O=C(CC(O)(C(F)(F)F)C(F)(F)F)Nc1ccc(Cl)c(Cl)c1`, the manual score was 0 (inactive).
As for `Cc1ccc(-n2[nH]c(C)c(C=Nc3cc(C)ccn3)c2=O)cc1`, the manual score was 0 (inactive).
Turning to `O=C(NC(=S)Nc1nc2ccccc2s1)c1cccs1`, the manual score was 0.5 (inactive).
`O=C(COc1ccc(Br)cc1Br)NC(=S)N1CCCc2ccccc21`: the manual score is 0 (inactive).
For the molecule `Cc1cnc(NC(=O)COc2ccccc2Cl)s1`, the manual score is 0 (inactive).
On to `CCCCCCCC1CC(CSc2ncn[nH]2)OC1=O` (stereo unspecified), for which the manual score is 0 (inactive).
As for `CCN(CC)c1ccc(C(=O)NC(=S)N2CCN(Cc3ccc4c(c3)OCO4)CC2)cc1`, the manual score was 0 (inactive).
As for `CCOC(=S)NC(=O)c1sc2ccccc2c1Cl`, the manual score was 1 (active).
For `CCN(CC)S(=O)(=O)c1cc(NC(=O)Cn2cnc3ccccc3c2=O)ccc1C` the value was 1 (active); for `CCN1C(=O)/C(=C/c2ccc(C)s2)NC1=S`, 1 (active).
The figure for `COc1ccc(NC(=O)CSc2nnc(-c3ccccn3)n2Cc2ccco2)cc1OC` is 0 (inactive).
The figure for `COCCCNCCCOc1ccc(Cl)cc1Br` is 0 (inactive); for `COc1cccc2c1OC[C@@H](CO)[C@H]2N(C)C(=O)Nc1ccccc1` it is 0 (inactive); for `COc1ccc(C)cc1NC(=O)C(=O)NNC(=O)c1ccco1` it is 1 (active).
Take `O=C(/C=C/c1ccccc1)NC(NC(=S)Nc1cc(Cl)ccc1Cl)C(Cl)(Cl)Cl` (stereo unspecified): the manual score is 1 (active).
With `Cc1ccn2c(NC3CCCCC3)c(C(C)C)nc2c1`, the manual score is -1 (active).
As to `Fc1ccc(-c2nnc3ccc(N4CCc5ccccc5C4)nn23)cc1`, the manual score was 0 (inactive).
`O=C(NC(=S)N1CCN(c2ccc(F)cc2)CC1)C12CC3CC(CC(C3)C1)C2`: the manual score is 0 (inactive).
The figure for `COc1ccc(CNC(=O)CSCc2ccccc2Cl)cc1` is 0 (inactive).
Turning to `COc1ccc(/C=C/C(=O)c2cc(Br)ccc(=O)c2O)cc1`, the manual score is 1 (active).
With `Oc1c(C=NCc2ccncc2)sc2ccccc12`, the manual score is 1 (active).
As for `Oc1[nH]c2ccccc2c1N=NC(=S)NCCc1ccccc1`, the manual score was 0 (inactive).
For `O=C(O)c1cnc(-c2ccccc2)nc1Sc1ccccc1Cl`, the manual score was 0 (inactive).
On to `Cc1cccc(OCC(=O)NC(=S)Nc2ccccc2N2CCOCC2)c1`, for which the manual score was 0 (inactive).
In the case of `CCN(CC)c1ccc(NC(=O)c2nc3nc(C)cc(C(F)F)n3n2)cc1`, the manual score is 0 (inactive).
Consider `COC(=O)C(C)N(C(=O)c1cccc2ccccc12)c1c(C)cccc1C` (stereo unspecified), for which the manual score was -1 (active).
For `N/C(=N/O)c1nc(N2CCCC2)nc(N(c2ccccc2)c2ccccc2)n1` the value was -1 (active); for `CCC(CC)c1nnc(NC(=O)C2COc3ccccc3O2)s1` (stereo unspecified), 0 (inactive).
The figure for `CCC(=O)Nc1ccc2c(c1)ncn2-c1ccc(OC)cc1` is 0 (inactive); for `CCOc1ccccc1NC(=O)CSc1nnc(-c2ccccn2)n1Cc1ccco1` it is 0 (inactive); for `CCn1c(O)c(N=NC2=NC(=O)CS2)c2cc(C)ccc21` it is 0 (inactive).
Turning to `C=CCN(CC=C)C(=S)NC(=O)c1ccc(C)c(Br)c1`, the manual score is 1 (active).
`COc1ccc(C(=O)NC(=S)N(Cc2ccccc2)Cc2ccccc2)cc1`: the manual score is 1 (active).
For the molecule `CC(C)c1nc(N2CCN(C(=O)c3ccccc3)CC2)c(C#N)c2c1COC(C)(C)C2`, the manual score was -1 (active).
Turning to `COC(=O)C(NC(=O)COc1ccccc1)(Nc1nc2c(s1)CCCC2)C(F)(F)F` (stereo unspecified), the manual score was -1 (active).
As to `OCCCN=c1cc(-c2ccccc2)oc2ccc(Cl)cc12`, the manual score was -1 (active).
In the case of `Cc1cccc2cc(/C=C3\N=C(c4ccccc4)OC3=O)c(N3CCOCC3)nc12`, the manual score was 3 (inactive).
For `Cc1[nH]n(-c2ccc(F)cc2)c(=O)c1/C=N/c1sc2c(c1C#N)CCCC2`, the manual score is 3 (inactive).
As for `O=C(NC(=S)Nc1cccc(Cl)c1N1CCCC1)c1ccc(-c2cccc([N+](=O)[O-])c2)o1`, the manual score was 0 (inactive).
On to `COc1ccc(-c2ccnc3nc(Sc4ncc(C(F)(F)F)cc4Cl)nn23)cc1`, for which the manual score is 0.5 (inactive).
The figure for `COC(=O)c1ccccc1NC(=S)NC(=O)COc1ccc(C)cc1` is 0 (inactive).
The figure for `Cc1ccc(NC(=O)Cn2cccc2)cc1Cl` is 0 (inactive); for `Clc1ccc2c(c1)-c1nnc(Br)n1-c1ccccc1S2` it is -1 (active).
Regarding `CN(c1ccc(OCC(=O)OCC(=O)Nc2ccccc2F)cc1)S(=O)(=O)c1cccs1`, the manual score was 0 (inactive).
For the molecule `CCc1ccc2c(c1)C1(NN=C(c3ccc(C)cc3)S1)C(=O)N2` (stereo unspecified), the manual score was 0 (inactive).
`CC1=C(C(=O)Nc2cccnc2)C(c2ccc3c(c2)OCO3)C2=C(CCCC2=O)N1` (stereo unspecified): the manual score was -0.5 (inactive).
The figure for `COc1ccc(Br)cc1CNC(=O)Nc1cccs1` is 1 (active).
Consider `CC1CCc2c(sc(NS(=O)(=O)c3ccccc3)c2C(=O)OC(C)C)C1` (stereo unspecified), for which the manual score is 0 (inactive).
Consider `Cc1ccc(/C=N/NC(=S)N2CCOCC2)cc1`, for which the manual score was 1 (active).
On to `Cc1cc(C)c(NC(=O)c2ccc(S(=O)(=O)N(C)C)cc2)c(C)n1`, for which the manual score is 0 (inactive).
`CCC1(C)OCC(Cn2c3ccccc3c3ccccc32)O1` (stereo unspecified): the manual score is 0 (inactive).
`NS(=O)(=O)c1ccc(S(=O)(=O)N2CCCC2)cc1`: the manual score is 0 (inactive).
The figure for `CCOC(=O)c1sc(NC(=S)NC(=O)c2ccco2)nc1C` is 1 (active).
